Measurements from paper PMC7862700, “An all-to-all approach to the identification of sequence-specific readers for epigenetic DNA modifications on cytosine”.

What was measured:
Assay in all cases: DAPPL (digital affinity profiling via proximity ligation, sequencing); 10 mM Tris-HCl pH 7.5, 50 mM NaCl, 1 mM DTT, 4% glycerol, room temperature, 30 min; GST-TFs on glutathione beads, 16-mer random dsDNA library, 0.1% formaldehyde crosslink after washing; high values mean tight binding
[1] = biological target: T1, FLI1 (Homo sapiens, UniProt Q01543 1-452); conditions: protein: recombinant; tags: N-terminal GST; dsDNA, one strand shown
T1 sequence: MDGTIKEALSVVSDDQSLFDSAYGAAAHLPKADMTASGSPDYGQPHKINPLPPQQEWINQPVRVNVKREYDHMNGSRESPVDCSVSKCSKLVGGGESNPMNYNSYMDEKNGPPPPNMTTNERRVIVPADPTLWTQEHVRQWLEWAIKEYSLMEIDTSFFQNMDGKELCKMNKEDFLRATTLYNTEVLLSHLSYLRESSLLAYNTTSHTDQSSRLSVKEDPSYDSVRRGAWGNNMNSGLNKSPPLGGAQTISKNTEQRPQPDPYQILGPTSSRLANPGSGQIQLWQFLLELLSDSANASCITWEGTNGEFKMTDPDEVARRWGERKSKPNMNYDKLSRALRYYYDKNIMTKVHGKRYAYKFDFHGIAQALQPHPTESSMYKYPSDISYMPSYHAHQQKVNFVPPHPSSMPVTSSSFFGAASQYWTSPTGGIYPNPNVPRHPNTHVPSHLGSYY
In short: (§1)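 Binding signal is each hexamer's read frequency for a factor divided by its frequency in the tag-only sample. The factors were GST-fused human transcription factors from yeast, captured on glutathione beads, DNA-barcoded and pooled with that sample. Pools were incubated with 200 nmole of a random double-stranded 16-mer DNA library in Tris/NaCl/DTT/glycerol buffer at room temperature for 30 min, then washed, crosslinked with 0.1% formaldehyde, proximity-ligated with BsaI/T4 ligase (1 h, 37 °C), PCR-amplified and sequenced on an Illumina NextSeq500.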

[2] = biological target: T2, ELK1 (Homo sapiens, UniProt P19419 1-428); conditions: protein: recombinant; tags: N-terminal GST; dsDNA, one strand shown
T2 sequence: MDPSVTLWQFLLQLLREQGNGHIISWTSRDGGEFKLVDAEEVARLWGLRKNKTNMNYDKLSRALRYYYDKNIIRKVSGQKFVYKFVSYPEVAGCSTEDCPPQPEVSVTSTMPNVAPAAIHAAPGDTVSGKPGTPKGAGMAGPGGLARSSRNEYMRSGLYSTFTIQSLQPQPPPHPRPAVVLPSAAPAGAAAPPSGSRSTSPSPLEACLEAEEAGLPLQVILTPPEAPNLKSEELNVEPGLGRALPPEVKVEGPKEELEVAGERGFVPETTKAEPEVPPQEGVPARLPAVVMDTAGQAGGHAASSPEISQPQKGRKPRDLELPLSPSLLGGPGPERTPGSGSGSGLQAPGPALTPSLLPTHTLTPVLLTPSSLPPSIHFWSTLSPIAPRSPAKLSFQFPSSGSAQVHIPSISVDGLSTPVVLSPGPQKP
In short: as §1

[3] = biological target: T3, GABPA (Homo sapiens, UniProt Q06546 1-454); conditions: protein: recombinant; tags: N-terminal GST; dsDNA, one strand shown
T3 sequence: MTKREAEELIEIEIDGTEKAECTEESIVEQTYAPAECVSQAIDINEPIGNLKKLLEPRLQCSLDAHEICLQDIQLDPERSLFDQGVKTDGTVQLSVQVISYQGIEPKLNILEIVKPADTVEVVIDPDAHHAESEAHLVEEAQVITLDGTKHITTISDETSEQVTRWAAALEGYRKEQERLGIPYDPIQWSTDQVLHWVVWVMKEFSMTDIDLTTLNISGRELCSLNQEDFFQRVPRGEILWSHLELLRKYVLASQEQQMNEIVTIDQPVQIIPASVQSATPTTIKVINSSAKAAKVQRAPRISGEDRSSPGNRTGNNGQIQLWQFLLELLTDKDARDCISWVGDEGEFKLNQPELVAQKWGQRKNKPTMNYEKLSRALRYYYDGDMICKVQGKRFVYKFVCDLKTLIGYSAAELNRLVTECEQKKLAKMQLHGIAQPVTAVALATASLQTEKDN
In short: as §1

[4] = biological target: T4, ERG (Homo sapiens, UniProt P11308 1-479); conditions: protein: recombinant; tags: N-terminal GST; dsDNA, one strand shown
T4 sequence: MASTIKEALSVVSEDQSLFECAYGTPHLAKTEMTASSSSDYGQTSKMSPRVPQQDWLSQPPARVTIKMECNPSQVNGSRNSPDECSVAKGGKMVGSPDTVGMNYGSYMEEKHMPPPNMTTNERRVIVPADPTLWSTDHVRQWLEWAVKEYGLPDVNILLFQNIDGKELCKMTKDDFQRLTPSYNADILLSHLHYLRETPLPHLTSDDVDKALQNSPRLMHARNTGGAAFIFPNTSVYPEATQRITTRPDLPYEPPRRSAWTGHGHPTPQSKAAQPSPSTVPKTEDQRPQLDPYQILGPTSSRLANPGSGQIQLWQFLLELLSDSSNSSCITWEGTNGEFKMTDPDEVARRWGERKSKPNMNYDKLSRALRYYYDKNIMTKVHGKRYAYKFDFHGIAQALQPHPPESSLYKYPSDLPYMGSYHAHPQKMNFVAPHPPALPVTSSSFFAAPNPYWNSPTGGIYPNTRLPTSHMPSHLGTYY
In short: as §1

[5] = biological target: ELF1 (Homo sapiens, UniProt P32519 1-619); conditions: protein: recombinant; tags: N-terminal GST; dsDNA, one strand shown
Chain of ELF1 (P32519 whole entry): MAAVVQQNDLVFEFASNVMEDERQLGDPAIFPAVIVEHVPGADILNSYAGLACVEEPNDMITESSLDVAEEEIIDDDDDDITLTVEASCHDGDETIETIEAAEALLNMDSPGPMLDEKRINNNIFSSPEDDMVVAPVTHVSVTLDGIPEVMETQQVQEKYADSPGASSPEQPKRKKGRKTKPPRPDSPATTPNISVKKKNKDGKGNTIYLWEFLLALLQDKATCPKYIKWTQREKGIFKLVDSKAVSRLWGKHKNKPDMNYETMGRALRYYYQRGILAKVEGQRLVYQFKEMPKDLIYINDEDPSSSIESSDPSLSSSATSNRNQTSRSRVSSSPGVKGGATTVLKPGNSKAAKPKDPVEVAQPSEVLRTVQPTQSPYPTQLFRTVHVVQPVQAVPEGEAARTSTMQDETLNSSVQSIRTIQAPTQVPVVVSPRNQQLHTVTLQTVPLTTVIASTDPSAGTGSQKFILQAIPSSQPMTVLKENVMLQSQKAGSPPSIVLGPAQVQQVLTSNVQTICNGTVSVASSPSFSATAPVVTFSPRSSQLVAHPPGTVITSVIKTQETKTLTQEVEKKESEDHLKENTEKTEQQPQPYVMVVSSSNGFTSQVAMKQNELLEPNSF
In short: as §1

[6] = biological target: T5, EHF (Homo sapiens, UniProt Q9NZC4 1-300); conditions: protein: recombinant; tags: N-terminal GST; dsDNA, one strand shown
T5 sequence: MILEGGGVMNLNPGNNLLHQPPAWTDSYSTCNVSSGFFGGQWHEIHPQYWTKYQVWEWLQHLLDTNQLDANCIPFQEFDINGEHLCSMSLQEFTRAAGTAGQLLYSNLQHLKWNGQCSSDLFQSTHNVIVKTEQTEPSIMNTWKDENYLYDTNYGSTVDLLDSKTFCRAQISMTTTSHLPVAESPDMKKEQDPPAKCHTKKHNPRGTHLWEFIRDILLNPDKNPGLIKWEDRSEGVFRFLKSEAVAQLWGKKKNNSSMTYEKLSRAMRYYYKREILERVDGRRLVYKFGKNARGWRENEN
In short: as §1

[7] = biological target: SPI1 (Homo sapiens, UniProt P17947 1-270); conditions: protein: recombinant; tags: N-terminal GST; dsDNA, one strand shown
In short: as §1

[8] = biological target: SPIB (Homo sapiens, UniProt Q01892 1-262); conditions: protein: recombinant; tags: N-terminal GST; dsDNA, one strand shown
Chain of SPIB (Q01892 whole entry): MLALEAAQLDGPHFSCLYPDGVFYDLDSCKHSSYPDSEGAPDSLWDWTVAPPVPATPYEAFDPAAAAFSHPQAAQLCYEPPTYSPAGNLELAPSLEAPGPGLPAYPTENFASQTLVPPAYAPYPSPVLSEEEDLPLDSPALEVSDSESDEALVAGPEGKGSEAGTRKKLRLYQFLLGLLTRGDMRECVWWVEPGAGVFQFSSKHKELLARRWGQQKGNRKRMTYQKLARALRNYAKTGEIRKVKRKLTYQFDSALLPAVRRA
In short: as §1

[9] = biological target: T6, ELK3 (Homo sapiens, UniProt P41970 1-407); conditions: protein: recombinant; tags: N-terminal GST; dsDNA, one strand shown
T6 sequence: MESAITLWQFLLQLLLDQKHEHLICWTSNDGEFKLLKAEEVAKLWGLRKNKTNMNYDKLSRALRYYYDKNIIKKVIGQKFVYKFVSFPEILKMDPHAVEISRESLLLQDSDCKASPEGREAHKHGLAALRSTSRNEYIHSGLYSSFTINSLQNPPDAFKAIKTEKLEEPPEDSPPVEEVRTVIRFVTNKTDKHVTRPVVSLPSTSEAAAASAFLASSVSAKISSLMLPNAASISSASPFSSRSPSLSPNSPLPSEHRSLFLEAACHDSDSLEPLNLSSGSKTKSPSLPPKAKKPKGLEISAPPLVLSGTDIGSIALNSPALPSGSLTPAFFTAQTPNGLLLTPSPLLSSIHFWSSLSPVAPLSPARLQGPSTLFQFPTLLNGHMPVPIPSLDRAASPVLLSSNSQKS
In short: as §1

[10] = biological target: T7, FEV (Homo sapiens, UniProt Q99581 1-238); conditions: protein: recombinant; tags: N-terminal GST; dsDNA, one strand shown
T7 sequence: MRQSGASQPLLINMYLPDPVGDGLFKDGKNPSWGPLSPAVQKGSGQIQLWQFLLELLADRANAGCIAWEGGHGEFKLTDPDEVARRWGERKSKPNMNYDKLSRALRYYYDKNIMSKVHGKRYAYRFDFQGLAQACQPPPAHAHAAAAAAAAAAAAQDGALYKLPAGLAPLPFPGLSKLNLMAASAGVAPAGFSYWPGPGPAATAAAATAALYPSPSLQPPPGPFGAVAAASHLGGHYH
In short: as §1

[11] = biological target: ETV5 (Homo sapiens, UniProt P41161 1-510); conditions: protein: recombinant; tags: N-terminal GST; dsDNA, one strand shown
Chain of ETV5 (P41161 whole entry): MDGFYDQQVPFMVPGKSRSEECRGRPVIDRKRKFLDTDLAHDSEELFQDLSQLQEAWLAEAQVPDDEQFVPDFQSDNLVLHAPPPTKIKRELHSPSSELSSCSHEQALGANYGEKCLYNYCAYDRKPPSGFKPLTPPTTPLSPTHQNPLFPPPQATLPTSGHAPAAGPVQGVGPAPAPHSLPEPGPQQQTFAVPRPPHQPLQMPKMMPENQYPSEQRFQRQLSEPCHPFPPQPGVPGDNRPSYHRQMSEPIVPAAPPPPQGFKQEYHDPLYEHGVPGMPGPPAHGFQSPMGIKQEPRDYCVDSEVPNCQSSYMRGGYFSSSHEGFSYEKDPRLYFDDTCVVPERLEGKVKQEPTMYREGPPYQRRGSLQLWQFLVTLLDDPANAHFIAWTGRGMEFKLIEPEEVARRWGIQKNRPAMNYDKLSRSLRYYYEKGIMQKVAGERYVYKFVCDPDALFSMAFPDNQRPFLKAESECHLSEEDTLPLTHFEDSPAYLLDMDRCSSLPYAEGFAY
In short: as §1

[12] = biological target: HSF1 (Homo sapiens, UniProt Q00613 1-529); conditions: protein: recombinant; tags: N-terminal GST; chain copies: 3; dsDNA, one strand shown
Chain of HSF1 (Q00613 whole entry): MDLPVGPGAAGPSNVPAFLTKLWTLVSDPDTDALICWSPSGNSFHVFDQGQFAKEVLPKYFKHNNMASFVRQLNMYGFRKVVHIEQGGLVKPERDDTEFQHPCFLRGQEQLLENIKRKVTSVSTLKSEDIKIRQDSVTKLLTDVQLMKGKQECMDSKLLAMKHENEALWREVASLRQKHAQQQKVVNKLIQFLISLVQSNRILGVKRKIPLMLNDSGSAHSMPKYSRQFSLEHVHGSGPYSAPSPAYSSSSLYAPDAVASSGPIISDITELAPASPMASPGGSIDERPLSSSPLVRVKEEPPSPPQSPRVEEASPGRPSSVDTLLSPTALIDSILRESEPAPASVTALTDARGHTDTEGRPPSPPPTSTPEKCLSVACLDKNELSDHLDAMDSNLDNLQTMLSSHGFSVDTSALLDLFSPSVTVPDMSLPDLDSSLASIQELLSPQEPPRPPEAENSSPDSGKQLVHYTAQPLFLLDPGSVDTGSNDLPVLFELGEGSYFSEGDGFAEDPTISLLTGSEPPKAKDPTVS
In short: as §1

[13] = biological target: T8, SPIC (Homo sapiens, UniProt Q8N5J4 1-248); conditions: protein: recombinant; tags: N-terminal GST; dsDNA, one strand shown
T8 sequence: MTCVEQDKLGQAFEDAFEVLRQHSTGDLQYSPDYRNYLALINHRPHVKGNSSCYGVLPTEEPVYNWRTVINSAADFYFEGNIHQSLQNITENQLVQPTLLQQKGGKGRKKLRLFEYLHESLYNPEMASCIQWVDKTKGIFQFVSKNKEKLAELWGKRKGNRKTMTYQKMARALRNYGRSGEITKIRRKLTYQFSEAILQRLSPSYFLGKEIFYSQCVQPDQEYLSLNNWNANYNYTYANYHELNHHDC
In short: as §1

[14] = biological target: ELF4 (Homo sapiens, UniProt Q99607 1-663); conditions: protein: recombinant; tags: N-terminal GST; dsDNA, one strand shown
Chain of ELF4 (Q99607 whole entry): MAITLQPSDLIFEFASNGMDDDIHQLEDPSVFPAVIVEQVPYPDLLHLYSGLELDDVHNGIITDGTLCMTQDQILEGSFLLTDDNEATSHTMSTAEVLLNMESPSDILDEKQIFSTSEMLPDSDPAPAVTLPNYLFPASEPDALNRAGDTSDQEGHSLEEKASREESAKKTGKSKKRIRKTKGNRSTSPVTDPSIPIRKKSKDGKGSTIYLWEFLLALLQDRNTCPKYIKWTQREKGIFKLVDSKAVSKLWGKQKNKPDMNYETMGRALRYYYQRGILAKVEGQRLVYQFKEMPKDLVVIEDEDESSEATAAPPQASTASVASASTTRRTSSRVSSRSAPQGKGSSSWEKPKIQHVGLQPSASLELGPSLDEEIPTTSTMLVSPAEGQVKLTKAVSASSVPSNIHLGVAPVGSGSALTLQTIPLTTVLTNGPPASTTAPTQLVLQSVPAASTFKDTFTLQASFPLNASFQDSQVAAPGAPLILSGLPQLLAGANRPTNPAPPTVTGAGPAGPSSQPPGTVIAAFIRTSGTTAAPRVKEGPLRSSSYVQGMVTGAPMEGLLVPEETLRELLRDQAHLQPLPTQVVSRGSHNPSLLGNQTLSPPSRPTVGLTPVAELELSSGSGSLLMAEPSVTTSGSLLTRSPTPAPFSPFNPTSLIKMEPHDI
In short: as §1

[15] = biological target: T9, ELK4 (Homo sapiens, UniProt P28324-2 1-405); conditions: protein: recombinant; tags: N-terminal GST; dsDNA, one strand shown
T9 sequence: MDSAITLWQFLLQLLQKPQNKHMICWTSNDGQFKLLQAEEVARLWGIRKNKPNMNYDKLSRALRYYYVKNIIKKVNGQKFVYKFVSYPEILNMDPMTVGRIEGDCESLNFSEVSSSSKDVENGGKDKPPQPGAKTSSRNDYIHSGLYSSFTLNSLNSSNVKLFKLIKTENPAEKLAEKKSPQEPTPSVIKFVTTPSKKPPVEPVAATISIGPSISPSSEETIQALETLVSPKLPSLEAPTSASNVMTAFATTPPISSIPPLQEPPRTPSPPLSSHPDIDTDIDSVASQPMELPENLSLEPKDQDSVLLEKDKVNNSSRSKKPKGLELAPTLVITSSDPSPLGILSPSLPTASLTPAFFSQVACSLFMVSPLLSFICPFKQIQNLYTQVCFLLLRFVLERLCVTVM
In short: as §1

[16] = biological target: T10, ETV2 (Homo sapiens, UniProt O00321 1-342); conditions: protein: recombinant; tags: N-terminal GST; dsDNA, one strand shown
T10 sequence: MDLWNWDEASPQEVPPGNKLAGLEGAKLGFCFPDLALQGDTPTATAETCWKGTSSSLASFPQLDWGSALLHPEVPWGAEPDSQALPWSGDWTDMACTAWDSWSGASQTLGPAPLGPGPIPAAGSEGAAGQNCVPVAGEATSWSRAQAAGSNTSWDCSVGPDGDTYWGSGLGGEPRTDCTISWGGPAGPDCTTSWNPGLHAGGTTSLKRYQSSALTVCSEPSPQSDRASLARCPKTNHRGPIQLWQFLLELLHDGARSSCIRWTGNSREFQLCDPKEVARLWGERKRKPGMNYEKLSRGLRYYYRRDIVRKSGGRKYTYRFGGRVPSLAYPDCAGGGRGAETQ
In short: as §1

[17] = biological target: T11, ELF3 (Homo sapiens, UniProt P78545 1-371); conditions: protein: recombinant; tags: N-terminal GST; dsDNA, one strand shown
T11 sequence: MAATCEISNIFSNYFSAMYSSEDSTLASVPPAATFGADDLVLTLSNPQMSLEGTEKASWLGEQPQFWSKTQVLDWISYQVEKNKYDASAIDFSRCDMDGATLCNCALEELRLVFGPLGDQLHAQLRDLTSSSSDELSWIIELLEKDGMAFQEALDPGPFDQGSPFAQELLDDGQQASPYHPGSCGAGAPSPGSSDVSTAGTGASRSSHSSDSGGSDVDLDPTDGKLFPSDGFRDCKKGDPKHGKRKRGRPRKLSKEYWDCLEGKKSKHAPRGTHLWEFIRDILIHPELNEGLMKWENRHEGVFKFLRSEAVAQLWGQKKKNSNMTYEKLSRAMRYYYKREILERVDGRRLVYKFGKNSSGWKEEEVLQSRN
In short: as §1

[18] = biological target: CRX (Homo sapiens, UniProt O43186 1-299); conditions: protein: recombinant; tags: N-terminal GST; dsDNA, one strand shown
Chain of CRX (O43186 whole entry): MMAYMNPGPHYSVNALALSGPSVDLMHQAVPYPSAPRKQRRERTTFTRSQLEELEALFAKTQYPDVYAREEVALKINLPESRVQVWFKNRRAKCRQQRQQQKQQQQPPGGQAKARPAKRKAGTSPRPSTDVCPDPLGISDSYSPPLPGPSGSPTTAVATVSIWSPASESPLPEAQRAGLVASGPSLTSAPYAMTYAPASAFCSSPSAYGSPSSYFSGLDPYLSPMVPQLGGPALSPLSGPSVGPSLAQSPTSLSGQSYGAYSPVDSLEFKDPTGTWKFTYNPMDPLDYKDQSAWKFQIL
In short: as §1

[19] = biological target: ETV1 (Homo sapiens, UniProt P50549 1-477); conditions: protein: recombinant; tags: N-terminal GST; dsDNA, one strand shown
Chain of ETV1 (P50549 whole entry): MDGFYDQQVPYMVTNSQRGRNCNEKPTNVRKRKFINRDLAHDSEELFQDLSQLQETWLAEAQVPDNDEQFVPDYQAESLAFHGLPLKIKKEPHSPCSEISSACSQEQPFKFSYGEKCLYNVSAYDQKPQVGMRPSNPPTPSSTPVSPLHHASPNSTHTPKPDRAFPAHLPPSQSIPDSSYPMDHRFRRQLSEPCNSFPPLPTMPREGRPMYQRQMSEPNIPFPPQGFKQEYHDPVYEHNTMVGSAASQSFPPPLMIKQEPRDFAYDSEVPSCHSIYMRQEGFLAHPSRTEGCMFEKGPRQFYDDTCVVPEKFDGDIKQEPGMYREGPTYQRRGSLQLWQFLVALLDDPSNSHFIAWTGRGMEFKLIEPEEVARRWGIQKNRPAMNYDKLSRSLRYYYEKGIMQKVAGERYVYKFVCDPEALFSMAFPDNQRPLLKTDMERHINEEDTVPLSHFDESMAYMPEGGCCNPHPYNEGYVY
In short: as §1

## ATATTC
[1]
  binding signal: 1.24 fold enrichment (6-mer frequency, TF over GST control)
[2]
  binding signal: 1.2 fold enrichment (6-mer frequency, TF over GST control)
[3]
  binding signal: 1.24 fold enrichment (6-mer frequency, TF over GST control)
[4]
  binding signal: 1.18 fold enrichment (6-mer frequency, TF over GST control)
[5]
  binding signal: 1.28 fold enrichment (6-mer frequency, TF over GST control)
[6]
  binding signal: 1.19 fold enrichment (6-mer frequency, TF over GST control)
[7]
  binding signal: 1.19 fold enrichment (6-mer frequency, TF over GST control)
[8]
  binding signal: 1.22 fold enrichment (6-mer frequency, TF over GST control)
[9]
  binding signal: 1.14 fold enrichment (6-mer frequency, TF over GST control)
[10]
  binding signal: 1.19 fold enrichment (6-mer frequency, TF over GST control)
[11]
  binding signal: 1.27 fold enrichment (6-mer frequency, TF over GST control)
[12]
  binding signal: 2.2 fold enrichment (6-mer frequency, TF over GST control)
[13]
  binding signal: 1.3 fold enrichment (6-mer frequency, TF over GST control)
[14]
  binding signal: 1.29 fold enrichment (6-mer frequency, TF over GST control)
[15]
  binding signal: 1.31 fold enrichment (6-mer frequency, TF over GST control)
[16]
  binding signal: 1.22 fold enrichment (6-mer frequency, TF over GST control)
[17]
  binding signal: 1.38 fold enrichment (6-mer frequency, TF over GST control)
[18]
  binding signal: 1.51 fold enrichment (6-mer frequency, TF over GST control)
[19]
  binding signal: 1.26 fold enrichment (6-mer frequency, TF over GST control)
